# Data as given in PubChem BioAssay (NCATS).
# Inconclusive results are not listed. Activity calls are given as the source filed them. Calls come from the whole dose curve; as a rule, active = well fitted inhibition curve with a large enough effect; inconclusive = small, poorly fitted or top-dose-only effect; inactive = flat fitted curve, though single readings scatter. Where a SMILES comes first, the peptide text is derived from it. [ ]: non-standard residue; d: D form. pGlu = O=C1CC[C@@H](C(=O)O)N1; Thz = O=C(O)[C@@H]1CSCN1
# Target: Calcium and integrin-binding protein 1 (Homo sapiens) (UniProt Q99828)
# Sequence (Q99828 whole entry, looked up): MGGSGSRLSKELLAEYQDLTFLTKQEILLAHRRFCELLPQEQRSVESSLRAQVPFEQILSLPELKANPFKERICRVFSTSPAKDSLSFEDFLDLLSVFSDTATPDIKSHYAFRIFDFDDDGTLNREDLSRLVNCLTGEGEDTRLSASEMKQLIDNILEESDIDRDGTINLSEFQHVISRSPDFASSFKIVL
# Assay: Primary qHTS for Identification of Calcium Integrin Binding Protein 1 (CIB1) Competitor (AID 1508620);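 for activity change, negative = inhibition: GST tagged CIB1 binding a fluorescein labelled alphaIIb integrin peptide tracer; top concentration of the series differs between compounds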
# Conditions: CIB1-GST / FITC-alphaIIb peptide fluorescence polarization; series mostly up to 114 µM; activity change, negative = inhibition: at the top concentration
# How it was run: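 CIB1-GST (1 uM final) and compound incubated 15 min at room temperature before adding FITC-alphaIIb peptide tracer (100 nM final). Competition for binding read by fluorescence polarization (ex 480, em 540) after another 15 min at room temperature.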
# % is set by controls: 0 for no effect and ±100 for the full control effect; potency is the fitted concentration of half-maximal effect.
Compound,"activity change, negative = inhibition",Potency
O=[N+]([O-])c1ccc(CNc2nc(NCc3cccc(C(F)(F)F)c3)nc3nc[nH]c23)cc1,-19.3% (inactive),–
O=C1CC[C@@H](C(=O)N2CSC[C@H]2C(=O)O)N1 ([pGlu]-[Thz]-OH),0.454% (inactive),–
CC1(C)[C@@H](O)CC[C@]2(C)[C@H]3C(=O)C=C4[C@@H]5C[C@@](C)(C(=O)O)CC[C@]5(C)CC[C@@]4(C)[C@]3(C)CC[C@@H]12,-3.67% (inactive),–
CC1(C)S[C@@H]2[C@H](NC(=O)[C@H](NC(=O)N3CCN(S(C)(=O)=O)C3=O)c3ccccc3)C(=O)N2[C@H]1C(=O)O,4.79% (inactive),–
COc1cc(CNC(=O)CCCC/C=C/C(C)C)ccc1O,5.16% (inactive),–
C[C@H](O)[C@H](O)[C@H]1CNc2nc(N)[nH]c(=O)c2N1,4.02% (inactive),–
CC1(C)S[C@@H]2[C@H](NC(=O)[C@H](N)c3ccc(O)cc3)C(=O)N2[C@H]1C(=O)O,-10.7% (inactive),–
COC(=O)Nc1nc2ccc(C(=O)C3CC3)cc2[nH]1,-8.71% (inactive),–
COC(=O)C1=C(C)NC(C)=C(C(=O)OC)C1c1cccc(NC(=O)NCCCN2CCC(c3cccc(OC)c3)CC2)c1,-0.671% (inactive),–
CN1[C@@H]2CC[C@H]1CC(OC(c1ccccc1)c1ccccc1)C2 (stereo not given in full),-1.59% (inactive),–
CCCSc1ccc2nc(NC(=O)OC)[nH]c2c1,-0.135% (inactive),–
C#C[C@]1(O)CC[C@H]2[C@@H]3CCc4cc(O)ccc4[C@H]3CC[C@@]21C,-145% (inactive),–
Nc1ccc([N+](=O)[O-])cc1O,-10.2% [at 228 µM] (inactive),–
CC1(C)[C@@H](O[C@H]2O[C@H](C(=O)O)[C@@H](O)[C@H](O)[C@H]2O[C@@H]2O[C@H](C(=O)O)[C@@H](O)[C@H](O)[C@H]2O)CC[C@]2(C)[C@H]3C(=O)C=C4[C@@H]5C[C@@](C)(C(=O)O)CC[C@]5(C)CC[C@@]4(C)[C@]3(C)CC[C@@H]12,-1.2% [at 57.7 µM] (inactive),–
CCN(CC)CCCCNc1ncc2cc(-c3c(Cl)cccc3Cl)c(NC(=O)NC(C)(C)C)nc2n1,0.706% (inactive),–
O=C(O)[C@H](CC(=O)N1C[C@H]2CCCC[C@H]2C1)Cc1ccccc1,2.11% (inactive),–
Cc1onc(-c2c(F)cccc2Cl)c1C(=O)N[C@@H]1C(=O)N2[C@@H]1SC(C)(C)[C@@H]2C(=O)O,-5.42% (inactive),–
CC(=O)O[C@H]1C[C@@]2(C)[C@@H](C[C@@H](O)[C@H]3[C@@]4(C)CC[C@@H](O)[C@@H](C)[C@@H]4CC[C@@]32C)/C1=C(\CCC=C(C)C)C(=O)O,3.05% (inactive),–
[O-][n+]1ccccc1SSc1cccc[n+]1[O-],-27.7% [at 57.7 µM] (inactive),–
COc1cc(/C=C/C(=O)N2CCN(CC(=O)N3CCCC3)CC2)cc(OC)c1OC,-2.21% (inactive),–
Fc1ccc2[nH]c(CN3CCN(c4ccccn4)CC3)cc2c1,-3.4% (inactive),–
COC(=O)[C@H]1[C@H]2C[C@@H]3c4[nH]c5cc(OC)ccc5c4CCN3C[C@H]2C[C@@H](OC(=O)/C=C/c2cc(OC)c(OC)c(OC)c2)[C@@H]1OC,25% [at 30.2 µM] (inactive),–
CCCC(=O)OC[C@@H](OC(=O)CCC)[C@@H](OC(=O)CCC)[C@H](Cn1c2nc(=O)[nH]c(=O)c-2nc2cc(C)c(C)cc21)OC(=O)CCC,–,2.82 µM (active)
O=C(Nc1ccc2c(c1)CCN(Cc1ncn[nH]1)C2)c1ccccc1-c1ccc(C(F)(F)F)cc1,1.08% (inactive),–
CCNc1nc2c(ncn2[C@H]2C[C@H](O)[C@@H](CO)O2)c(=O)[nH]1,4.56% (inactive),–
CCCCN(CC)c1nc(C)nc2c1c(C)cn2-c1c(C)cc(C)cc1C,1.48% (inactive),–
CN(CCCOc1ccc(Cc2ccccc2)cc1)CCC(=O)O,5.13% (inactive),–
COC(=O)c1nc(Cl)c(Cl)nc1N,-18.4% (inactive),–
O=C(Nc1ccc2[nH]ncc2c1)C1CCC1,3.53% (inactive),–
CS(=O)(=O)c1ccc(-n2nc(C(F)(F)F)cc2-c2ccc(F)cc2)cc1,-3.34% (inactive),–
